Rce1 inhib: inhibitors of yeast Ras-converting enzyme; yeast membranes, quenched prenylated peptide cleavage fluorescence; Q03530; calls only; actives 0.27% (n = 290,000); AID 2563;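 active = fall in fluorescence gain of 50% or more versus controls, with final raw signal at or below 3038400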;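 also: plate controls were neutral control wells for no effect and wells lacking membranes for full effect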
Target sequence (Q03530 whole entry, looked up): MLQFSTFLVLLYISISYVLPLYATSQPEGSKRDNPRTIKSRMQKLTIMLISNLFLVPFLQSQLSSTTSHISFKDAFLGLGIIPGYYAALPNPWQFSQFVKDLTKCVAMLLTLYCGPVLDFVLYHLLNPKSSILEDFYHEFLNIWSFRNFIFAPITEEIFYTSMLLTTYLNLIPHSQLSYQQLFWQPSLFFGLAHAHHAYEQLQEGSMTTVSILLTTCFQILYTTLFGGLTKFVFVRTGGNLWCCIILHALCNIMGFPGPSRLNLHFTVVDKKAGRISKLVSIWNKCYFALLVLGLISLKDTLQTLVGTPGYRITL
tim23-1 inh: growth inhibitors of tim23-1 mutant yeast; S. cerevisiae tim23-1 growth, BacTiter-Glo luminescence, 24 h; inhibition, % at 20 µM; actives 1.3% (n = 330,000);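 active = growth inhibition of the mutant yeast at or above 50%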;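 also: temperature-sensitive mutant grown at 25 °C; plate controls were DMSO-treated mutant yeast for no effect and medium wells lacking yeast for full effect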
tim10-1 inh: tim10-1 yeast growth inhibition; S. cerevisiae tim10-1 ts strain growth, BacTiter-Glo, 24 h; inhibition, % at 20 µM; actives 2.2% (n = 330,000); AID 463190;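 active = inhibition of at least 40%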;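 also: mutant grown at 25 °C; 0% = DMSO wells with yeast and 100% = wells holding no yeast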
PfHsp90 yeast 2: inhibits growth of yeast expressing Plasmodium falciparum Hsp90; S. cerevisiae expressing PfHsp90, BacTiter-Glo ATP, 48 h; yeast lacking PDR1 and PDR3 efflux regulators; inhibition, % at 9.4 µM; actives 0.32% (n = 310,000); AID 504621;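 active = every replicate shows inhibition above about 80%, whatever the replicate mean, limit read from the data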;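 also: 0% = DMSO neutral controls and 100% = 20 µM radicicol positive controls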
TIM10 inh: growth inhibitors of TIM10 yeast strain; S. cerevisiae TIM10 strain growth, BacTiter-Glo luminescence, 24 h; inhibition, % at 10 µM; actives 1.4% (n = 330,000);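 active = inhibition of 40% or more at the single tested concentration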;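 also: wild-type TIM10 isogenic control strain grown at permissive 25 °C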
tim10-1 confirm: tim10-1 yeast growth inhibition, confirmed; shares compounds with tim10-1 inh; S. cerevisiae tim10-1 ts strain growth, BacTiter-Glo, 24 h; inhibition, % at 20 µM; actives 56% (n = 7,400); AID 463213;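 active = inhibition of yeast growth at or above a set limit in either of two repeat tests at 20 µM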;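 also: tim10-1 mutant grown at permissive 25 °C to find synthetic lethal compounds; 0% = DMSO yeast wells and 100% = medium wells without yeast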
Active calls of the source: *. A selection: hits, their analogues and other compounds. The true share with any hit is near 3.7%.

What do the screens show for `COc1ccccc1NC(=O)C(C)OC(=O)/C=C/c1ccc2ccccc2n1` (configuration not stated)?
Rce1 inhib: inactive; tim23-1 inh: 45.8; tim10-1 inh: 51.6*; PfHsp90 yeast 2: 5.1; TIM10 inh: 14.3; tim10-1 confirm: 30.1*

How did CN1/C(=C\C=C(/C#N)C(=O)Nc2ccccc2F)C(C)(C)c2ccccc21 do in these assays?
Rce1 inhib: inactive; tim23-1 inh: -8.8; tim10-1 inh: 4.3; PfHsp90 yeast 2: 15.7; TIM10 inh: 6.5

What do the screens show for `Cc1cc(Nc2nc(Cl)c(Cl)cc2Cl)n(-c2ccccc2)n1`?
Rce1 inhib: inactive; tim23-1 inh: 45.1; tim10-1 inh: 45.1*; PfHsp90 yeast 2: -12.8; TIM10 inh: 28.9; tim10-1 confirm: 34.3*

How did COc1ccc(Cn2c(SCc3cc(C)ccc3C)nc3cc(OC)c(OC)cc3c2=N)cc1 do in these assays?
Rce1 inhib: inactive; tim23-1 inh: 2.6; tim10-1 inh: 59.1*; TIM10 inh: -38.7; tim10-1 confirm: 33.9*

How did Cc1nc2c(-c3ccccc3)cnn2c(N)c1-c1ccccc1 do in these assays?
Rce1 inhib: inactive; tim23-1 inh: 39.0; tim10-1 inh: 43.3*; PfHsp90 yeast 2: -77.2; TIM10 inh: 29.6; tim10-1 confirm: 39.5*

Results for COc1ccc(S(=O)(=O)Cc2ccc(C(=O)N3CCN(c4ccc(Cl)cc4)CC3)o2)cc1 ?
Rce1 inhib: inactive; tim23-1 inh: 34.9; tim10-1 inh: 46.1*; PfHsp90 yeast 2: 29.9; TIM10 inh: 24.8; tim10-1 confirm: 17.7

What do the screens show for `COc1cccc(Cn2cccc(NC(=O)Nc3cccc(C#N)c3)c2=O)c1`?
Rce1 inhib: inactive; tim23-1 inh: 9.5; tim10-1 inh: 7.7; TIM10 inh: 11.1

Results for COC(=O)c1ccc(CN2CCCC(C(=O)c3ccccc3OC)C2)cc1 (configuration not stated) ?
Rce1 inhib: inactive; tim23-1 inh: 16.3; tim10-1 inh: 8.5; PfHsp90 yeast 2: 1.0; TIM10 inh: 11.7

What do the screens show for `CNC(=S)NCc1ccc2[nH]c3c(c2c1)CCCC3`?
Rce1 inhib: inactive; tim23-1 inh: 12.7; tim10-1 inh: -1.3; PfHsp90 yeast 2: -7.7; TIM10 inh: 17.7

How did COc1ccccc1N1CCN(C(=O)c2oc3ccc(F)cc3c2C)CC1 do in these assays?
Rce1 inhib: inactive; tim23-1 inh: 43.9; tim10-1 inh: 42.0*; PfHsp90 yeast 2: -31.5; TIM10 inh: 24.3; tim10-1 confirm: 28.7

How did O=C1/C(=C\c2ccco2)CCC/C1=C\c1ccco1 do in these assays?
Rce1 inhib: inactive; tim23-1 inh: 48.2; tim10-1 inh: 38.3; PfHsp90 yeast 2: 2.3; TIM10 inh: 29.8

What do the screens show for `O=C(/C=C/c1ccccc1)c1ccc(NC2=NCCCS2)cc1`?
PfHsp90 yeast 2: 11.6

How did CC(=O)Nc1ccc(C(=O)OCc2ccc(F)cc2)cc1 do in these assays?
Rce1 inhib: inactive; tim23-1 inh: -24.7; tim10-1 inh: 42.0*; PfHsp90 yeast 2: -96.7; TIM10 inh: 26.6; tim10-1 confirm: 23.1

What do the screens show for `Cc1c(/C=N/NC(=O)CNc2ccccc2)c2ccccn2c1C(=O)c1ccccc1`?
Rce1 inhib: inactive; tim23-1 inh: 28.7; tim10-1 inh: 40.1*; PfHsp90 yeast 2: 5.5; TIM10 inh: 10.9; tim10-1 confirm: 19.2

What do the screens show for `CC(C)(C)c1ccc(C(=O)CC(Sc2ccc(Cl)cc2)C(=O)O)cc1` (configuration not stated)?
Rce1 inhib: inactive; tim23-1 inh: 41.8; tim10-1 inh: 40.7*; PfHsp90 yeast 2: 81.3*; TIM10 inh: 39.7; tim10-1 confirm: 50.8*

What do the screens show for `CN(C)C=NC(=O)c1ccc(N2CCN(c3ncc(C(F)(F)F)cc3Cl)CC2)cc1`?
Rce1 inhib: inactive; tim23-1 inh: -2.3; tim10-1 inh: 6.1; PfHsp90 yeast 2: -4.9; TIM10 inh: -3.4

Results for COC(=O)Cc1ccc(NC(=S)NCc2ccccc2OC)cc1 ?
Rce1 inhib: inactive; tim23-1 inh: -7.0; tim10-1 inh: 20.2; PfHsp90 yeast 2: 8.9; TIM10 inh: 11.2

Results for Cc1cccc2sc(NC(=O)C3c4ccccc4Oc4ccccc43)nc12 ?
Rce1 inhib: inactive; tim23-1 inh: 35.7; tim10-1 inh: 41.1*; TIM10 inh: 33.0; tim10-1 confirm: 32.5*

What do the screens show for `CCn1c2ccccc2c2c3ncc4cccn4c3ccc21`?
Rce1 inhib: inactive; tim23-1 inh: 36.6; tim10-1 inh: 49.1*; PfHsp90 yeast 2: -13.1; TIM10 inh: 16.4; tim10-1 confirm: 29.9*

What do the screens show for `CCCOc1ccc(C(=O)OCCN2CCCCC2)c(O)c1`?
Rce1 inhib: inactive; tim23-1 inh: -1.2; tim10-1 inh: -2.5; PfHsp90 yeast 2: -0.2; TIM10 inh: -0.7

What do the screens show for `CCOc1nc(C)cc(C)c1S(=O)(=O)c1cccc(Cl)c1`?
Rce1 inhib: inactive; tim23-1 inh: 12.5; tim10-1 inh: 15.0; PfHsp90 yeast 2: 1.7; TIM10 inh: -19.2

Results for OC1c2cc(Br)ccc2N=C2CCCN21 (configuration not stated) ?
Rce1 inhib: inactive; tim23-1 inh: 18.2; tim10-1 inh: 35.6; PfHsp90 yeast 2: -7.4; TIM10 inh: 13.7

How did O=C(O)c1ccc(N/N=C/c2cc3cc4c(cc3nc2Cl)OCCO4)cc1 do in these assays?
Rce1 inhib: inactive; tim23-1 inh: 3.6; tim10-1 inh: -5.5; PfHsp90 yeast 2: 7.6; TIM10 inh: 9.1

How did CC(=O)c1ccc(OCc2cc(C(=O)N3CCC(c4ccncc4)CC3)no2)cc1 do in these assays?
Rce1 inhib: inactive; tim23-1 inh: 1.2; tim10-1 inh: 44.3*; PfHsp90 yeast 2: 8.4; TIM10 inh: 4.7; tim10-1 confirm: -38.6

Results for CCCCNC(C(=O)Nc1cccc(S(=O)(=O)N2CCOCC2)c1)c1ccccc1 (configuration not stated) ?
Rce1 inhib: inactive; tim23-1 inh: 21.8; tim10-1 inh: 23.1; PfHsp90 yeast 2: -6.8; TIM10 inh: 21.0

How did COc1cc(SC#N)ccc1N=Cc1c(C)[nH]n(-c2ccc(Cl)cc2)c1=O do in these assays?
Rce1 inhib: inactive; tim23-1 inh: 33.6; tim10-1 inh: 41.6*; PfHsp90 yeast 2: -36.1; TIM10 inh: 33.5; tim10-1 confirm: 26.1

How did CCCOC(=O)c1ccc(Oc2c(-c3ccc(OCC)cc3O)n[nH]c2C)cc1 do in these assays?
Rce1 inhib: inactive; tim23-1 inh: 24.7; tim10-1 inh: 41.2*; PfHsp90 yeast 2: 0.0; TIM10 inh: 32.8; tim10-1 confirm: 28.9

Results for C/C(=N\Nc1ccc([N+](=O)[O-])cc1)c1cccc(N)c1 ?
Rce1 inhib: inactive; tim23-1 inh: 25.8; tim10-1 inh: -24.3; PfHsp90 yeast 2: 5.3; TIM10 inh: 4.3

Assay outcomes: PubChem BioAssay, several laboratories
